High-throughput results (PubChem BioAssay)
DAX1 inh-1 – inhibits human nuclear receptor DAX1; inhibition, % at 6.75 µM; 340,000 tested, 0.99% active; HEK293 Gal4-DAX1 luciferase reporter, luminescence; P51843;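 active = inhibition above the mean over all tested compounds plus 3 SD, cut at about 4.2% in these data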;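 note: 0% = DAX1-transfected cells with DMSO and 100% = empty-vector control cells with DMSO; inhibition shows as a rise in luminescence from relieved DAX1 repression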
Target sequence (P51843 207-470 limits assumed): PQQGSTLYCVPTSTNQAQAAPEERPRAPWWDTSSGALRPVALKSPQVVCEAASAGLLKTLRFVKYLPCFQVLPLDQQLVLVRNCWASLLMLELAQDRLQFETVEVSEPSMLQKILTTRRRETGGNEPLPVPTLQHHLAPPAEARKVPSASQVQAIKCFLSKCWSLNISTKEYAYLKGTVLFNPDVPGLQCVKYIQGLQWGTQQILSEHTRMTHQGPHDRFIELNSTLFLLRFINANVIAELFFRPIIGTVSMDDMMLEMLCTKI
DAX1 inh-2 – DAX1 (NR0B1) inhibition, primary screen | inhibition, % at 6.8 µM | HEK293T StAR-luciferase reporter, SF-1/DAX-1 repression relief | AID 652010 | 370,000 tested, 1.1% active;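 active = inhibition above the mean over all tested compounds plus 3 SD, cut at about 3.6% in these data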;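 note: 0% = DAX-1 cells with DMSO and 100% = cells lacking DAX-1 with DMSO; higher inhibition means more luminescence from relief of DAX-1 repression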
hcDAF-12 act – H. contortus DAF-12 activation, primary screen | HEK293 hcDAF-12 lit1-tk-luc reporter, luminescence; 0% DMSO, 100% Δ7-dafachronic acid | activation, % at 6.8 µM | 370,000 tested, 1.4% active | AID 652067;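 active = activation above the mean of all tested compounds plus 3 SD, cut at about 5.5% in these data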;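 note: 100% = response to 3 µM Δ7-dafachronic acid high control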
ssDAF-12 act – activators of S. stercoralis DAF-12 nuclear receptor. activation, % at 6.8 µM. HEK293 ssDAF-12/GRIP1 lit1-tk-luc reporter, luminescence; % of 3 µM dafachronic acid response. AID 652126. 370,000 tested, 1% active;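 active = activation above the mean over all tested compounds plus 3 SD, cut at about 0.9% in these data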;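 note: 0% = DMSO-only wells and 100% = 3 µM delta7-dafachronic acid wells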
hgDAF-12 ag – activates the H. glycines DAF-12 receptor ligand-binding domain. HEK293 GAL4-hgDAF12 UAS-luciferase reporter, agonist luminescence; normalized to butyrate control. activation, % at 6.8 µM. 370,000 tested, 1.8% active. AID 687014;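 active = activation above a cutoff set at the mean of all screened compounds plus 3 SD, cut at about 10% in these data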;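 note: 0% = DMSO wells and 100% = sodium butyrate wells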
LXR ag – activates human LXR-beta, counter-screen for hcDAF-12 agonists; HEK293 Gal4-LXR tk-luc reporter, luminescence, 24 h; normalized: DMSO 0%, positive control 100%; activation, % at 6.8 µM; shares compounds with hcDAF-12 act; 3,400 tested, under 10 active;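 active = mean percent activation of the reporter above a cutoff set as the average over tested compounds plus their standard deviation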
Target sequence (P55055 whole entry, looked up, the tested form may be a part): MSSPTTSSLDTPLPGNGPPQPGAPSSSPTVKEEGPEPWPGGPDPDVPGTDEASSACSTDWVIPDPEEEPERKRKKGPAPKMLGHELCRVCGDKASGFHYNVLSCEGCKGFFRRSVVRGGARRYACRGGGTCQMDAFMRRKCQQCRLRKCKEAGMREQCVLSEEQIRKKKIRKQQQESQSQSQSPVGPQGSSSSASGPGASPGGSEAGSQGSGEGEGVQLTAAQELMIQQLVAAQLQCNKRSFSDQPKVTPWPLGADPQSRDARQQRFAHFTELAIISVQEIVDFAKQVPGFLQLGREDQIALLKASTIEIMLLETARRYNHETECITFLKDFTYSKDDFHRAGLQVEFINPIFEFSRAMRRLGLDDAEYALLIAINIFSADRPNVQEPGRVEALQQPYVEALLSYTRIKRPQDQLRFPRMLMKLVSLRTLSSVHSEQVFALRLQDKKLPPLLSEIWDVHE
hcDAF12 ag – confirmation of H. contortus DAF-12 agonists; activation, % at 6.8 µM; shares compounds with hcDAF-12 act; 3,400 tested, 61% active; HEK293 hcDAF-12 lit1-tk-luc reporter, luminescence; % of Δ7-dafachronic acid response;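 active = mean activation across triplicate tests above the threshold derived from the earlier primary screen, cut at about 5.5% in these data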;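 note: 0% = DMSO only wells and 100% = 3 µM Δ7-dafachronic acid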
hgDAF12 conf – hgDAF-12 agonism, confirmation assay; shares compounds with hgDAF-12 ag; HEK293 GAL4-hgDAF12 luciferase reporter, agonist mode; percent of butyrate response; activation, % at 6.8 µM; 3,300 tested, 80% active;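 active = mean activation over triplicate wells above the hit cutoff derived from the earlier primary screen, cut at about 11% in these data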;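 note: 0% = DMSO low control and 100% = 2 mM sodium butyrate high control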
LXR ag 2 – activates human LXR-beta, counter-screen for DAF-12 agonists | shares compounds with hgDAF-12 ag | HEK293 Gal4-LXR luciferase reporter, 24 h | activation, % at 6.8 µM | 3,300 tested, under 10 active;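 active = mean activation of the triplicate above a set limit carried over from the primary screen, none filed active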
* hit, by the source's call; · = not tested or not shown. In the library only some 4.1% were active in any assay of this set; here they are far more common.

SMILES	DAX1 inh-1	DAX1 inh-2	hcDAF-12 act	ssDAF-12 act	hgDAF-12 ag	LXR ag	hcDAF12 ag	hgDAF12 conf	LXR ag 2
Clc1cccc(/C=N/Nc2ncnc3ccccc23)c1	3.6	2.7	10.8*	1.8*	13.4*	1.3	7.1*	17.9*	0.6
O=C(Nc1ccc(Cl)c(Cl)c1)c1cccc2c1-c1ccccc1C2=O	·	-0.2	4.2	-0.1	-1.0	·	·	·	·
CC(C)(C)C(=O)OC12CCCN(C1)/C(=C/c1cccc(Cl)c1)C2 (stereo not given)	·	0.9	-1.3	-1.0	2.7	·	·	·	·
Cc1ccc(NC(=O)c2cc3ccccc3oc2=N)cc1	2.4	3.7*	10.9*	0.9*	14.2*	1.1	16.6*	6.7	0.6
O=C(/C=C/c1ccccc1Cl)Nc1ccccc1	·	2.8	15.7*	2.6*	19.8*	2.5	16.2*	24.9*	1.2
C=C(C)/C=C1/C(Cc2ccccc2)N(CC2CC2)C(=N)N1C(=O)OCc1ccccc1 (stereo not given)	·	-1.3	-2.1	-1.5	2.4	·	·	·	·
Cc1ccc(-c2cc(-c3nnc(SCC(=O)N4c5ccccc5Sc5ccccc54)n3N)[nH]n2)cc1	·	-2.0	-3.4	-0.7	-0.5	·	·	·	·
COC(=O)c1cc2c(c3c4cc(F)ccc4n(S(=O)(=O)c4ccc(C)cc4)c13)C(=O)N(Cc1ccccc1OC)C2	·	-0.1	-0.2	-0.1	-0.6	·	·	·	·
CCOC(=O)c1c(C)oc2c1c(C(c1cccnc1)N1CCCCC1)c(O)c1ccccc12 (stereo not given)	3.8	2.5	10.5*	1.8*	14.2*	0.7	6.8*	5.3	0.3
COc1ccc(-n2c(COc3ccc(C)cc3)nnc2SCC(=O)c2ccc(-c3ccccc3)cc2)cc1	·	-0.5	-1.4	-1.4	1.6	·	·	·	·
CC(C)n1cnc2cc(NCc3nc4ccccc4n3C)ccc21	1.0	2.4	6.7*	-0.6	14.2*	1.2	6.1*	11.2*	0.7
c1ccc([C@H]2CN3C(=N2)Sc2ccccc23)cc1	2.3	3.5	13.4*	2.5*	16.1*	1.4	14.6*	24.2*	1.0
C[C@@H]1CCN(C2CC2)S(=O)(=O)c2ccc(N3CCC[C@H]3C)cc2O1	·	-0.6	-0.7	-0.3	-0.1	·	·	·	·
Cc1ccccc1NC(=S)c1ccc2ccccc2n1	1.1	1.0	14.2*	1.3*	13.3*	0.3	7.9*	13.5*	0.5
COc1cccc2nc3cc(C)c(C)cc3nc12	-0.8	1.9	7.5*	0.7	18.0*	1.4	12.4*	18.4*	1.1
CC(C)C[C@H]1COc2cccc(F)c2S(=O)(=O)N1Cc1cn(CCC2OCCO2)nn1	·	0.6	-2.6	-1.6	-1.6	·	·	·	·
O=C(Nc1nc2ccccc2[nH]1)c1cccc(Cl)c1	2.3	1.3	8.2*	0.9	15.7*	1.8	5.8*	17.5*	1.0
N#Cc1cc2ccccc2nc1SCc1ccccn1	1.9	4.3*	19.7*	4.7*	17.0*	0.8	9.2*	16.4*	0.7
Cc1ccc(C=NNc2ccc([N+](=O)[O-])cn2)cc1	4.8*	2.1	7.4*	0.3	18.3*	1.0	3.4	13.5*	0.8
CCc1ccc(Nc2nnc(SCC(=O)Nc3sccc3C(N)=O)s2)cc1	-0.8	-0.2	1.9	-1.3	7.8	·	·	·	·
c1ccc(Nc2nc(-c3ccccc3)ns2)cc1	2.1	2.0	16.3*	2.0*	22.4*	1.6	9.5*	28.7*	1.1
O=C(O)[C@H](Cc1ccccc1)N1Cc2ccccc2C1=O	1.2	1.0	1.5	-1.0	0.8	·	·	·	·
COc1cc(OC)cc(-c2cc3ccc(OC)cc3cn2)c1	2.6	0.7	6.7*	0.9*	16.0*	1.6	6.6*	18.8*	0.9
COc1cc(SC)ccc1C(=O)Nc1ccc2c(c1)CCC2	4.0	2.0	16.7*	4.0*	21.8*	1.2	13.5*	21.8*	0.9
Cc1cccc(/C(N)=N/OC(=O)c2ccco2)c1	1.4	3.7*	6.6*	1.4*	18.1*	1.0	3.7	19.5*	1.0
SMILES	DAX1 inh-1	DAX1 inh-2	hcDAF-12 act	ssDAF-12 act	hgDAF-12 ag	LXR ag	hcDAF12 ag	hgDAF12 conf	LXR ag 2
COc1ccc(C(=O)Nc2ccc3ccccc3c2)c(OC)c1	5.8*	2.9	15.6*	3.7*	15.2*	1.9	14.7*	26.1*	1.1
N#Cc1ccc(NC(=O)CSc2n[nH]c(=O)n2C2CC2)cc1	1.1	1.1	-0.2	-1.8	0.8	·	·	·	·
O=C(NN/C(=N/S(=O)(=O)c1ccc(Cl)cc1)c1ccccc1)c1cccc(Cl)c1	1.3	1.5	8.8*	1.2*	16.3*	1.2	7.6*	17.6*	0.9
Cc1ccc(/C(N)=N/OC(=O)c2ccco2)cc1	0.2	4.2*	7.8*	1.2*	13.6*	1.4	4.9	18.9*	0.7
CCCCCCCCN1C(=O)N(Cc2ccc(OC)cc2)S(=O)(=O)c2ccc(F)cc21	·	1.2	0.4	-0.7	1.8	·	·	·	·
Cc1ccc(NC(=O)c2ccc(C)cc2)cc1	-1.9	2.8	7.8*	0.5	13.9*	1.1	5.7*	21.4*	1.1
COc1ccc2cc(-c3ccccc3)ncc2c1	1.5	3.0	12.8*	1.8*	16.1*	1.7	13.9*	20.5*	1.2
Cc1cc(C(=O)COC(=O)c2ccc(O)cc2)c(C)n1CC(F)(F)F	1.7	4.2*	8.9*	0.8	14.8*	1.3	7.3*	17.7*	0.7
Nc1cccc(S(=O)(=O)N2CCCN(S(=O)(=O)c3ccc4c(c3)OCCO4)CC2)c1	·	·	-1.4	-1.7	2.4	·	·	·	·
COc1ccc(NC(=O)CCCNS(=O)(=O)c2ccc3[nH]c(=O)oc3c2)cc1OC	·	-0.5	-0.7	-0.3	-2.2	·	·	·	·
O=C(c1cc(Cl)cc(Cl)c1)N1CC[C@H]2[C@H](CCCN2Cc2ccccc2)C1	·	-0.8	-0.3	-1.6	1.0	·	·	·	·
COc1ccc(C(C#N)N2N=C(C)CC2c2ccccc2)cc1 (stereo not given)	-0.1	0.6	-0.1	-1.0	1.8	·	·	·	·
Cc1cnc(C(=O)OCC(=O)c2c[nH]c3ccccc23)cn1	1.4	1.7	4.4	0.2	4.6	·	·	·	·
Cc1ccc(N2C(=O)c3ccccc3NC2(C(=O)O)c2ccccc2)cc1Cl (stereo not given)	4.8*	1.9	9.9*	0.3	18.9*	0.0	2.8	12.3*	0.3
Cc1ccnc(N/C=C/C(=O)c2ccc(Br)cc2)c1	0.3	3.2	9.0*	0.3	18.4*	1.7	7.2*	20.8*	0.9
CC1(C)Cc2c(cnn2-c2ccc(F)cc2)C(NC(=O)C(C)(C)O)C1 (stereo not given)	1.0	0.1	0.4	-0.8	1.6	·	·	·	·
